# Results reported in PubChem BioAssay (EPA / NIEHS).
# Records with an inconclusive call do not appear. Active and inactive are the calls of the source. Rule for the calls: active = hit-call score of the fitted dose curve at least 0.9, where 1 is the maximum; inconclusive = response in the unintended direction; inactive = score below 0.9.
# Legend:
# [1] = target: human Casein Kinase 1-delta (CK1D), CSNK1D (gene 1453) (UniProt P48730); assay: NVS_ENZ_hCK1D: NovaScreen (NVS) Enzymatic Assay for human Casein Kinase 1-delta (CK1D) (AID 2283148)
# Sequence of human Casein Kinase 1-delta (CK1D), CSNK1D (gene 1453) (P48730 whole entry, looked up): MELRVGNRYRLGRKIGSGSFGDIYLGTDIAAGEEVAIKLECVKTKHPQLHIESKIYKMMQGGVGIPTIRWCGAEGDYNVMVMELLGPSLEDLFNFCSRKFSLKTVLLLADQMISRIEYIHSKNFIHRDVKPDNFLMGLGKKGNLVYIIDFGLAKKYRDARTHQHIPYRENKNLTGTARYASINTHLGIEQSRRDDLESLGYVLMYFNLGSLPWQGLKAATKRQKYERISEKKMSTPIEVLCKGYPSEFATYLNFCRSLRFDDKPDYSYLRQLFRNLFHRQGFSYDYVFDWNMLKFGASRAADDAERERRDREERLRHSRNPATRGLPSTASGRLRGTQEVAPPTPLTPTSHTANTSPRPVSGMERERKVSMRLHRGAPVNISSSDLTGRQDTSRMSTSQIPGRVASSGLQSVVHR
# How it was run: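 Recombinant human CK1-delta, cell-free; fluorescent substrate with electrophoretic mobility-shift separation of product, read 1 h after dosing. Single 25 uM duplicate screen, then concentration-response up to 50 uM; loss of signal vs DMSO.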
# [2] = target: human FYN Proto-Oncogene, Src family Tyrosine Kinase (Fyn), FYN (gene 2534) (UniProt P06241); assay: NVS_ENZ_hFyn: NovaScreen (NVS) Enzymatic Assay for human FYN Proto-Oncogene, Src family Tyrosine Kinase (Fyn) (AID 2283161)
# Sequence of human FYN Proto-Oncogene, Src family Tyrosine Kinase (Fyn), FYN (gene 2534) (P06241 whole entry, looked up): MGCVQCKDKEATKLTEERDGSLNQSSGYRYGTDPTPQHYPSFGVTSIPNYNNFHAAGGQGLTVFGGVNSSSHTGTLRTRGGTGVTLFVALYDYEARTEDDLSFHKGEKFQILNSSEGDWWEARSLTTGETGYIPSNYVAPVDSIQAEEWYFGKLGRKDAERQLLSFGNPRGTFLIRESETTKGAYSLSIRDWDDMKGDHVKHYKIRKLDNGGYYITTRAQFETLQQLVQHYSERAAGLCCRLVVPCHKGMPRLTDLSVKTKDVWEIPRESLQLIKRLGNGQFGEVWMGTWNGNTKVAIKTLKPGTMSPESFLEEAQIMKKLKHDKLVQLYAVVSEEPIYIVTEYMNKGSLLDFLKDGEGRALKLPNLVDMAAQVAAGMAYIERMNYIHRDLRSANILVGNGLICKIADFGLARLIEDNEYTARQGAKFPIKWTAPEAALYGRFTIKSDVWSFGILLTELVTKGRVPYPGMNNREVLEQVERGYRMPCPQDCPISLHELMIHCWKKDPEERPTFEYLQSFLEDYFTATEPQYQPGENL
# How it was run: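 Cell-free kinase activity read by fluorescence after mobility-shift separation of substrate and product, 1 h post-dose. Initial single concentration 25 uM in duplicate, then concentration-response follow-up; DMSO baseline.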
# [3] = target: Glycogen synthase kinase-3 beta (Homo sapiens) (UniProt P49841); assay: NVS_ENZ_hGSK3b: NovaScreen (NVS) Enzymatic Assay for human Glycogen Synthase Kinase-3 beta (GSK3b) (AID 2283165)
# Sequence of Glycogen synthase kinase-3 beta (Homo sapiens) (P49841 whole entry, looked up): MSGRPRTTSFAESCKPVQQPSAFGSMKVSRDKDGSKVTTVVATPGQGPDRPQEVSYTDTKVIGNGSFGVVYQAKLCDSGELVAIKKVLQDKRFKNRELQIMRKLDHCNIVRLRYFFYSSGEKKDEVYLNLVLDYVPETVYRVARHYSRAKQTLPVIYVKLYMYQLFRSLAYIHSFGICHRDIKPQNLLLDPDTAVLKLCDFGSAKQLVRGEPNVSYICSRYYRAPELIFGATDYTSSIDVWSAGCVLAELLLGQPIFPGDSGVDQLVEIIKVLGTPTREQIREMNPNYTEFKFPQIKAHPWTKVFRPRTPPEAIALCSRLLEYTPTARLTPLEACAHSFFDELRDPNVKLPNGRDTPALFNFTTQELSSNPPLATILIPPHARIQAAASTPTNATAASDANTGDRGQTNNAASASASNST
# How it was run: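 Recombinant enzyme with specific fluorescent substrate, 1 h, product separated by electrophoretic mobility shift. Primary duplicate screen at 25 uM; actives (e.g. 30% inhibition) followed in singleton concentration-response to 50 uM. Signal loss fitted versus DMSO.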
# [4] = target: human c-Jun N-terminal Kinases (JNK2), MAPK9 (gene 5601) (UniProt P45984); assay: NVS_ENZ_hJNK2: NovaScreen (NVS) Enzymatic Assay for human c-Jun N-terminal Kinases (JNK2) (AID 2283171)
# Sequence of human c-Jun N-terminal Kinases (JNK2), MAPK9 (gene 5601) (P45984 whole entry, looked up): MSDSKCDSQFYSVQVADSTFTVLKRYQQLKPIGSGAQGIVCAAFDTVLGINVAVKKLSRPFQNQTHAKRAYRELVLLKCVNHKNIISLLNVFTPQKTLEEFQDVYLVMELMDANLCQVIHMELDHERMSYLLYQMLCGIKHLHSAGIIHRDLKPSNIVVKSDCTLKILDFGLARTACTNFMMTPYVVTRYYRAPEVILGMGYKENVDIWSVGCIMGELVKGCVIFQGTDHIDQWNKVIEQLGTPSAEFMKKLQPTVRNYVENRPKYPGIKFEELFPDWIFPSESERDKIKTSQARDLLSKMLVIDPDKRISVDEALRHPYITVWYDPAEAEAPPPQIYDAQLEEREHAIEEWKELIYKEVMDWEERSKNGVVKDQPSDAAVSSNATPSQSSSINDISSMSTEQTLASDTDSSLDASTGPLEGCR
# How it was run: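 Chemicals first tested in duplicate at 25 uM, then in singleton concentration series up to 50 uM, against extracted JNK2 enzyme. Activity loss read by fluorescence with mobility-shift separation 1 h post-dose; DMSO baseline.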
# [5] = target: human Caspase 4 (CASP4), CASP4 (gene 837) (UniProt P49662); assay: NVS_ENZ_hCASP4: NovaScreen (NVS) Enzymatic Assay for human Caspase 4 (CASP4) (AID 2283143)
# Sequence of human Caspase 4 (CASP4), CASP4 (gene 837) (P49662 whole entry, looked up): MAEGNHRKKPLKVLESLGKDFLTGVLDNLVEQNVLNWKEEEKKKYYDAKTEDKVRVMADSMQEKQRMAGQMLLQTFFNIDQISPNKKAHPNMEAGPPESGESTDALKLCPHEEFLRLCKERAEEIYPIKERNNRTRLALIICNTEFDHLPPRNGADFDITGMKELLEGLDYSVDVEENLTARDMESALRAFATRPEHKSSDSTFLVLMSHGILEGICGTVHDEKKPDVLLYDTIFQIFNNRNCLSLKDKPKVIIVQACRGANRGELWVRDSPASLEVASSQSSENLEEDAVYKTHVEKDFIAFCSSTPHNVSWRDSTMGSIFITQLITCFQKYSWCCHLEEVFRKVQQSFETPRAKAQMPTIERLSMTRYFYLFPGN
# How it was run: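 Compounds were first tested in duplicate at 25 uM, and hits were titrated singly to a 50 uM maximum. Recombinant protease from E. coli was read by fluorescence 2 h post-dose, and activity loss was fitted against the DMSO baseline.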
# [6] = target: human Esterase Plasma (ES), BCHE (gene 590) (UniProt P06276); assay: NVS_ENZ_hES: NovaScreen (NVS) Enzymatic Assay for human Esterase Plasma (ES) (AID 2283157)
# Sequence of human Esterase Plasma (ES), BCHE (gene 590) (P06276 whole entry, looked up): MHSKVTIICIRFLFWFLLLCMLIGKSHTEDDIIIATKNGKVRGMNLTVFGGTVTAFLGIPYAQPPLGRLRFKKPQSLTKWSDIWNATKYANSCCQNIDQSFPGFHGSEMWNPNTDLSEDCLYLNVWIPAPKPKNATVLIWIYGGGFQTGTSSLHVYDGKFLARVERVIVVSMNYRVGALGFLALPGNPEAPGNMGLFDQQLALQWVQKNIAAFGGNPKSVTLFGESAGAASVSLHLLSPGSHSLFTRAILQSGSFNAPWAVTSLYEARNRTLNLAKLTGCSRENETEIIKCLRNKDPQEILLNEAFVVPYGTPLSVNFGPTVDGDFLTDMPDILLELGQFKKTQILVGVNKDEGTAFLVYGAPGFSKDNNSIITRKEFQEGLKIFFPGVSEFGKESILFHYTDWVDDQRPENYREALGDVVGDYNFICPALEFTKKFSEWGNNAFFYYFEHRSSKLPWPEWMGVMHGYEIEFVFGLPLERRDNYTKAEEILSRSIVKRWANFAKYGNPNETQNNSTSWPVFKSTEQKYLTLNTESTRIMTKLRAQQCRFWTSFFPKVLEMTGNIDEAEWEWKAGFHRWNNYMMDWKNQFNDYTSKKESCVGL
# How it was run: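 Human plasma-derived enzyme, cell-free, colorimetric readout at 0.25 h. Primary screen 25 uM in duplicate; hits (e.g. ≥30% inhibition) rerun singleton up to 50 uM. DMSO = negative control/baseline.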
# [7] = target: Collagenase 3 (Homo sapiens) (UniProt P45452); assay: NVS_ENZ_hMMP13: NovaScreen (NVS) Enzymatic Assay for human Matrix Metalloproteinase-13 (MMP13) (AID 2283182)
# How it was run: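 Recombinant MMP13 cleaving fluorescent substrate, cell-free, measured 1 h after dosing. Primary duplicate screen at 25 uM; actives tested in concentration-response up to 50 uM; loss of signal relative to DMSO.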
# [8] = target: human AKT serine/threonine Kinase 2 (AKT2), AKT2 (gene 208) (UniProt P31751); assay: NVS_ENZ_hAKT2: NovaScreen (NVS) Enzymatic Assay for human AKT serine/threonine Kinase 2 (AKT2) (AID 2283141)
# Sequence of human AKT serine/threonine Kinase 2 (AKT2), AKT2 (gene 208) (P31751 whole entry, looked up): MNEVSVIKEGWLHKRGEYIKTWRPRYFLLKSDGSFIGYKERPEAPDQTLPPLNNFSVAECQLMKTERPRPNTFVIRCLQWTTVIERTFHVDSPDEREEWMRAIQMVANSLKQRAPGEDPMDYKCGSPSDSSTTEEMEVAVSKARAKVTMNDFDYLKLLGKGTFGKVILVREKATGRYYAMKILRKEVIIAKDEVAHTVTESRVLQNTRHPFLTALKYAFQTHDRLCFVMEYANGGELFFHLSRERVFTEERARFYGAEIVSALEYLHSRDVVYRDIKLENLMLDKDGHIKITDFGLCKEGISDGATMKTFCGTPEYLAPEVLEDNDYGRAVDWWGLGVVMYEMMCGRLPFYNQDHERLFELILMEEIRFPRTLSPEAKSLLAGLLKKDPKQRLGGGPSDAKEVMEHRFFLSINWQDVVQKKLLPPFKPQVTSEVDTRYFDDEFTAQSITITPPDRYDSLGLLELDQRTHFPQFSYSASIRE
# How it was run: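 Cell-free fluorescence/electrophoretic mobility shift readout of recombinant human AKT2 activity, 1 h after chemical dosing. Duplicate primary screen at 25 uM, then singleton concentration-response up to 50 uM; loss of signal versus DMSO baseline.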
# [9] = target: human Caspase 8 (CASP8), CASP8 (gene 841) (UniProt Q14790); assay: NVS_ENZ_hCASP8: NovaScreen (NVS) Enzymatic Assay for human Caspase 8 (CASP8) (AID 2283146)
# Sequence of human Caspase 8 (CASP8), CASP8 (gene 841) (Q14790 whole entry, looked up): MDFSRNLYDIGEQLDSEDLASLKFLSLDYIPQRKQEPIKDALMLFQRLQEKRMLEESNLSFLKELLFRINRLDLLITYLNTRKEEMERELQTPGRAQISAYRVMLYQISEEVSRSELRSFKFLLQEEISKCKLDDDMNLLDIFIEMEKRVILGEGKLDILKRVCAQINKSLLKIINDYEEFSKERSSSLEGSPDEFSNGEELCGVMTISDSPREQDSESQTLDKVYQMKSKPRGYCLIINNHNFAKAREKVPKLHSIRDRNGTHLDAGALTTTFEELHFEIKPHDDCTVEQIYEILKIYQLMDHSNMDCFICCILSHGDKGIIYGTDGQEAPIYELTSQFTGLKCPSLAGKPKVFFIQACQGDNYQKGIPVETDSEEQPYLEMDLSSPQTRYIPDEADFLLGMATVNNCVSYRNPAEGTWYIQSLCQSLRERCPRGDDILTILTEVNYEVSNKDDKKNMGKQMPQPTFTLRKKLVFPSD
# How it was run: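 The primary screen tested compounds in duplicate at a single 25 uM concentration, with actives followed up in concentration series. Activity of recombinant (E. coli) protease was measured by fluorescence 1 h post-dose, as signal loss against DMSO.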
# [10] = target: human Colony Stimulating Factor 1 Receptor (CSF1R), CSF1R (gene 1436) (UniProt P07333); assay: NVS_ENZ_hCSF1R: NovaScreen (NVS) Enzymatic Assay for human Colony Stimulating Factor 1 Receptor (CSF1R) (AID 2283150)
# Sequence of human Colony Stimulating Factor 1 Receptor (CSF1R), CSF1R (gene 1436) (P07333 whole entry, looked up): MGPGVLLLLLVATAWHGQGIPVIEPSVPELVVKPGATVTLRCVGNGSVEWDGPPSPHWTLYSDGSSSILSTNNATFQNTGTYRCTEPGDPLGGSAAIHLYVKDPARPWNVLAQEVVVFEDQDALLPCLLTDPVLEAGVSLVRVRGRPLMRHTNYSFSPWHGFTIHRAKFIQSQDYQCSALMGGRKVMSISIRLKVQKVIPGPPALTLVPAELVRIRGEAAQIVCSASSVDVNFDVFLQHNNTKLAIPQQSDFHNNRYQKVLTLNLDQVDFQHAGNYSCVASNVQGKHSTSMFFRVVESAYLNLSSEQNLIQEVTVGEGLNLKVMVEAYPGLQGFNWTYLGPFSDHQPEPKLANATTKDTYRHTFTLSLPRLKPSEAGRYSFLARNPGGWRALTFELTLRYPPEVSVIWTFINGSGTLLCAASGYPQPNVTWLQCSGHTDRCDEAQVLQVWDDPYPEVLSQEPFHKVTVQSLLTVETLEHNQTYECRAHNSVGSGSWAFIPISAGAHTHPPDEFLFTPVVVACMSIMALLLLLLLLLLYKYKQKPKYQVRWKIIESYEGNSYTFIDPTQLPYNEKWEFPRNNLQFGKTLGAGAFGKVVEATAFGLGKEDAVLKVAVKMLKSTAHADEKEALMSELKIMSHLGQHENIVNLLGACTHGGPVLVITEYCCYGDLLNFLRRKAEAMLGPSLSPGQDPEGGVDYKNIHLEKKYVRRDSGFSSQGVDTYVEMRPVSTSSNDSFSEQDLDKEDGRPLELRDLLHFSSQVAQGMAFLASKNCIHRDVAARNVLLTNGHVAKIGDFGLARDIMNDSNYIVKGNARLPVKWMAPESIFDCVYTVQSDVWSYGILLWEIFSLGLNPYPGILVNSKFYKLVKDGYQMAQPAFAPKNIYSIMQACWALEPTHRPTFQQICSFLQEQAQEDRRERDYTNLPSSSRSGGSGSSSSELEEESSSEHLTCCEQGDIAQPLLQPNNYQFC
# How it was run: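 Compounds screened in duplicate at 25 uM, then concentration-response (top 50 uM) for those passing threshold such as 30% inhibition; recombinant CSF1R activity measured 1 h post-dosing via fluorescent substrate/product mobility-shift separation, loss of signal versus DMSO.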
# [11] = target: human Elastase, ELANE (gene 1991) (UniProt P08246); assay: NVS_ENZ_hElastase: NovaScreen (NVS) Enzymatic Assay for human Elastase (AID 2283153)
# Sequence of human Elastase, ELANE (gene 1991) (P08246 whole entry, looked up): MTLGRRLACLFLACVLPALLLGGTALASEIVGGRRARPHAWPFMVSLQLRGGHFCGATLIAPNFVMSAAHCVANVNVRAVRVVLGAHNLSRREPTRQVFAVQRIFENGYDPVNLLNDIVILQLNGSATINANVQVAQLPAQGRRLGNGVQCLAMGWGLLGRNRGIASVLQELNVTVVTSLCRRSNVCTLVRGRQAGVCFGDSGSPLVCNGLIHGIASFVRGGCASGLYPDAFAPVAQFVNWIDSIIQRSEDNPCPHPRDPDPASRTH
# How it was run: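 Concentration-response to 50 uM max, run singly for chemicals passing a threshold (e.g., 30% inhibition) in a duplicate 25 uM single-point screen. Neutrophil-derived human elastase, absorbance read-out of enzyme activity at 1.5 h; DMSO baseline.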
# [12] = target: human Insulin Receptor (InsR), INSR (gene 3643) (UniProt P06213); assay: NVS_ENZ_hInsR: NovaScreen (NVS) Enzymatic Assay for human Insulin Receptor (InsR) (AID 2283168)
# How it was run: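 Cell-free enzyme assay read 1 h post-dose by fluorescence after substrate/product mobility-shift separation. Duplicate 25 uM primary screen, then singleton concentration-response up to 50 uM for compounds passing threshold; loss of signal vs DMSO.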
# [13] = target: human MAP Kinase-Activated Protein Kinase 2 (MAPKAPK2), MAPKAPK2 (gene 9261) (UniProt P49137); assay: NVS_ENZ_hMAPKAPK2: NovaScreen (NVS) Enzymatic Assay for human MAP Kinase-Activated Protein Kinase 2 (MAPKAPK2) (AID 2283178)
# How it was run: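 Chemicals screened in duplicate at 25 uM, then to 50 uM top concentration in concentration-response, against recombinant human MAPKAPK2; substrate conversion read 1 hr post-dosing by fluorescence after electrophoretic mobility-shift separation, loss-of-signal relative to DMSO.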
# CDK2 (gene 1017) = CDK2 (gene 1017) (UniProt P24941); assay: NVS_ENZ_hCDK2: NovaScreen (NVS) Enzymatic Assay for human Cyclin-Cependent Kinase 2 (CDK2) (AID 2283144)
# How it was run: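 Compounds screened in duplicate at 25 uM, then in singleton concentration-response to a maximum of 50 uM, against recombinant CDK2; kinase activity read 1 hr after dosing by fluorescence with mobility-shift separation of substrate and product.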
# [14] = target: human Janus Kinase 2 (Jak2), JAK2 (gene 3717) (UniProt O60674); assay: NVS_ENZ_hJak2: NovaScreen (NVS) Enzymatic Assay for human Janus Kinase 2 (Jak2) (AID 2283169)
# How it was run: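 Single-point duplicate screen at 25 uM, with hits run in concentration series to a 50 uM top dose. Substrate-product separation by mobility shift with fluorescence detection, 1 h post-dosing; DMSO baseline.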
# [15] = target: human LYN Proto-Oncogene, Src family Tyrosine Kinase (LynA), LYN (gene 4067) (UniProt P07948); assay: NVS_ENZ_hLynA: NovaScreen (NVS) Enzymatic Assay for human LYN Proto-Oncogene, Src family Tyrosine Kinase (LynA) (AID 2283173)
# How it was run: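 Recombinant kinase with fluorescent substrate; product separated from substrate by electrophoretic mobility shift and read 1 h after dosing. Duplicate screen at 25 uM, then concentration-response up to 50 uM; activity scored as signal loss against DMSO.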
# [16] = target: human Dual Specificity Protein Phosphatase 3 (DUSP3), DUSP3 (gene 1845) (UniProt P51452); assay: NVS_ENZ_hDUSP3: NovaScreen (NVS) Enzymatic Assay for human Dual Specificity Protein Phosphatase 3 (DUSP3) (AID 2283152);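 note: phosphatase activity of recombinant human DUSP3 on a fluorogenic substrate without cells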
# How it was run: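 Cell-free fluorescence-intensity enzyme activity assay with recombinant protein and substrate; loss of signal fitted relative to DMSO baseline. Primary screen in duplicate at 25 uM, actives then run in concentration series; measured 0 h after dosing.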
smiles,measurement,setting,value
NCCO,outcome,[1],inactive
same,outcome,[2],inactive
same,outcome,[3],inactive
same,outcome,[4],inactive
Cc1cccc([N+](=O)[O-])c1C,outcome,[5],inactive
same,outcome,[6],inactive
same,AC50,[7],2.06 µM (active)
COc1cc(S(=O)(=O)O)c(C)cc1N=Nc1c(O)ccc2cc(S(=O)(=O)O)ccc12,AC50,[5],25 µM (active)
Cc1ccc2ncccc2c1,outcome,[8],inactive
same,AC50,[1],4.96 µM (active)
CC(=O)C(C)=CC1C(C)=CCCC1(C)C (configuration not stated),outcome,[1],inactive
same,outcome,[3],inactive
O=C(O)Cc1ccccc1Nc1c(Cl)cccc1Cl,AC50,[9],12.3 µM (active)
CCc1c(C(=O)NN2CCCCC2)nn(-c2ccc(Cl)cc2Cl)c1-c1ccc(Br)cc1,outcome,[5],inactive
same,outcome,[10],inactive
same,outcome,[11],inactive
same,outcome,[3],inactive
same,outcome,[12],inactive
CCOC(=O)CCC(=O)OCC,outcome,[8],inactive
same,outcome,[13],inactive
CC1=C(/C=C/C(C)=C/C=C/C(C)=C/CO)C(C)(C)CCC1,outcome,[8],inactive
same,outcome,[5],inactive
same,outcome,CDK2 (gene 1017),inactive
same,outcome,[1],inactive
same,AC50,[11],21.8 µM (active)
same,outcome,[2],inactive
same,outcome,[14],inactive
same,AC50,[7],18.2 µM (active)
CNC(=O)[C@H]1O[C@@H](n2cnc3c(NCc4cc(Cl)ccc4OCc4cc(C)no4)ncnc32)[C@H](O)[C@@H]1N,outcome,[9],inactive
CC1(C)NC(=O)NC1=O,outcome,[8],inactive
CCCCCC(=O)O,outcome,[8],inactive
CCCCc1ccc2c(n1)[C@@H](c1ccc(OC)cc1C[C@H](C)C(=O)O)[C@H](C(=O)O)[C@H]2c1ccc2c(c1)OCO2,outcome,[5],inactive
same,outcome,[3],inactive
CC(=O)Oc1ccccc1C(=O)O,outcome,[10],inactive
same,outcome,[3],inactive
same,outcome,[15],inactive
CCOc1ccc2c(c1)C(C)=CC(C)(C)N2,AC50,[5],15.1 µM (active)
same,AC50,[10],25 µM (active)
same,outcome,[3],inactive
O=C(OCCCCCOC(=O)c1ccccc1)c1ccccc1,outcome,[8],inactive
same,outcome,[1],inactive
same,outcome,[10],inactive
same,outcome,[3],inactive
Cc1ccc(C(C)C)c(O)c1,outcome,[5],inactive
same,outcome,[6],inactive
same,outcome,[4],inactive
Nc1ccc2c(c1)C(=O)c1ccccc1C2=O,AC50,[5],18.9 µM (active)
same,AC50,[11],15.5 µM (active)
same,AC50,[13],16.5 µM (active)
Cc1ccccc1Cl,outcome,[1],inactive
Oc1ccc2c(c1)OC[C@@H](N1CCC(O)(c3ccc(F)cc3)CC1)[C@H]2O,outcome,[16],inactive
COc1ccc(S(=O)(=O)N2C(=O)[C@@](c3ccccc3OC)(N3C[C@H](O)C[C@H]3C(=O)N(C)C)c3cc(Cl)ccc32)c(OC)c1,outcome,[5],inactive
